Test systems include RPMI-8226 leukemia; OVCAR-8 ovarian; OVCAR-5 ovarian; OVCAR-4 ovarian; SK-OV-3 ovarian; IGROV1 ovarian; OVCAR-3 ovarian; HS 578T breast; NCI/ADR-RES ovarian; T-47D breast; BT-549 breast; MDA-MB-435 melanoma; SW-620 colon; MCF7 breast; HCT-116 colon; HCC-2998 colon.
What all share (test): NCI-60 one-dose screen, 48 h (100 = growth as untreated, 0 = no growth, -100 = all killed)
Settings in all cases: 10 µM

The structures appear in SMILES notation. This is part of a sample that, as a whole, favours compounds with a hit. Of some 83,000 tested, about 20% had one in any assay.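 Growth was measured after 48 h exposure to one concentration of compound in 96-well plates. Values under 10 count as active.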 A number with no mark means an inactive call. The source made the active and inactive calls.

As for `C#Cc1ccc(-n2c(/C=C/c3ccc(O)cc3)nc3ncccc3c2=O)cc1`, the growth in the experiment on RPMI-8226 leukemia was 46.9%; with OVCAR-8 ovarian, 75.2%; in the experiment on OVCAR-5 ovarian, 97.4%; in the experiment on OVCAR-4 ovarian, 61%; in the experiment on SK-OV-3 ovarian, 45.5%; in the experiment with IGROV1 ovarian, 62.5%. Also, the growth with OVCAR-3 ovarian is 4.59% (active); in the experiment on HS 578T breast it was 64%; in the experiment on NCI/ADR-RES ovarian, 55%; in the experiment with T-47D breast it was 67.4%; in the experiment with BT-549 breast, 74.9%; in the experiment on MDA-MB-435 melanoma it was -45.5% (active). The growth is 34.5% in the experiment on SW-620 colon, 10.5% in the experiment with MCF7 breast, 48.5% with HCT-116 colon and 93% with HCC-2998 colon.

Take `O=C1/C(=C\c2ccccc2)CN(C(=O)c2ccccc2F)C/C1=C\c1ccccc1`: the growth is -40.3% (active) with RPMI-8226 leukemia; 10.6% in the experiment with OVCAR-8 ovarian; 64.9% in the experiment with OVCAR-5 ovarian; 28.8% with OVCAR-4 ovarian; 36.6% in the experiment with SK-OV-3 ovarian; -11.2% (active) with IGROV1 ovarian. Besides, the growth is -20.1% (active) in the experiment on OVCAR-3 ovarian; -10.1% (active) in the experiment with HS 578T breast; 23.8% in the experiment with NCI/ADR-RES ovarian; 42.7% in the experiment on T-47D breast; -24.6% (active) in the experiment with BT-549 breast; -35.6% (active) with MDA-MB-435 melanoma. Besides, the growth is -71.7% (active) in the experiment with SW-620 colon, -37.6% (active) in the experiment with MCF7 breast, -84.8% (active) in the experiment on HCT-116 colon and -84.1% (active) with HCC-2998 colon.

`CSc1nn(-c2ccccc2)c2ncnc(Oc3ccc(C)cc3)c12`: the growth in the experiment on RPMI-8226 leukemia is 92.4%; in the experiment with OVCAR-8 ovarian, 50.7%; in the experiment on OVCAR-5 ovarian, 92.5%; in the experiment on OVCAR-4 ovarian, 9.15% (active); in the experiment on SK-OV-3 ovarian it was 75.2%; in the experiment on IGROV1 ovarian, 92.7%. Further, the growth with OVCAR-3 ovarian was 98.1%; with HS 578T breast it was 85.9%; in the experiment on NCI/ADR-RES ovarian, 93.4%; with T-47D breast it was 83.4%; in the experiment with BT-549 breast, 98%; with MDA-MB-435 melanoma, 102%. Also, the growth with SW-620 colon is 103%; with MCF7 breast, 97.7%; in the experiment on HCT-116 colon, 85.3%; in the experiment with HCC-2998 colon, 99.4%.

Consider `N#CCCN1C/C(=C/c2ccccc2)C(=O)/C(=C/c2ccccc2)C1`, for which the growth is -14.4% (active) with RPMI-8226 leukemia; 0.855% (active) in the experiment on OVCAR-8 ovarian; 84.4% in the experiment on OVCAR-5 ovarian; 40.5% with OVCAR-4 ovarian; 67.8% in the experiment with SK-OV-3 ovarian; 55.8% in the experiment on IGROV1 ovarian. Besides, the growth with OVCAR-3 ovarian was 16%; with HS 578T breast it was -9.54% (active); in the experiment with NCI/ADR-RES ovarian, 1.6% (active); with T-47D breast it was 68%; with BT-549 breast, 44.3%; in the experiment on MDA-MB-435 melanoma it was -30.9% (active). Moreover, the growth was -24.9% (active) in the experiment on SW-620 colon, -12% (active) in the experiment on MCF7 breast, -81.7% (active) in the experiment with HCT-116 colon and -81% (active) in the experiment with HCC-2998 colon.

With `COc1cc(Nc2ncnc(Nc3ccc4c(n3)NC(=O)C(C)(C)O4)n2)cc(OC)c1OC`, the growth is 20.6% in the experiment with RPMI-8226 leukemia; 24.1% in the experiment with OVCAR-8 ovarian; 29.3% in the experiment with OVCAR-5 ovarian; 39.8% with OVCAR-4 ovarian; -19.6% (active) in the experiment with SK-OV-3 ovarian; -46.1% (active) in the experiment with IGROV1 ovarian. For the same compound, the growth in the experiment on OVCAR-3 ovarian was 35.9%; with HS 578T breast it was -20.4% (active); in the experiment on NCI/ADR-RES ovarian it was 34.2%; in the experiment with T-47D breast it was 34.5%; with BT-549 breast it was 33.7%; in the experiment on MDA-MB-435 melanoma it was 16.6%. Also, the growth is 32.9% with SW-620 colon, 21.9% in the experiment on MCF7 breast, 24.2% in the experiment with HCT-116 colon and 79.1% in the experiment with HCC-2998 colon.

Take `O=C1/C(=C\c2ccc(Cl)cc2)CN(C(=O)c2ccccc2)C/C1=C\c1ccc(Cl)cc1`: the growth is -25% (active) with RPMI-8226 leukemia; 4.04% (active) in the experiment on OVCAR-8 ovarian; 83.8% in the experiment with OVCAR-5 ovarian; 36% with OVCAR-4 ovarian; 59.3% in the experiment with SK-OV-3 ovarian; 4.31% (active) in the experiment on IGROV1 ovarian. Further, the growth was -8.04% (active) in the experiment on OVCAR-3 ovarian; 5.5% (active) with HS 578T breast; 28.3% with NCI/ADR-RES ovarian; 67.2% in the experiment with T-47D breast; 19.8% in the experiment with BT-549 breast; -18.1% (active) with MDA-MB-435 melanoma. Also, the growth with SW-620 colon is -33.8% (active); with MCF7 breast, 2.9% (active); in the experiment with HCT-116 colon, -48.2% (active); in the experiment with HCC-2998 colon, -71.8% (active).

In the case of `COc1ccc(-c2ccc(-c3ccc(C(=N)N)cn3)o2)cc1`, the growth with RPMI-8226 leukemia is 28.3%; with OVCAR-8 ovarian, 76.3%; in the experiment on OVCAR-5 ovarian, 76.9%; with OVCAR-4 ovarian, 61.4%; in the experiment on SK-OV-3 ovarian, 78.4%; in the experiment on IGROV1 ovarian, 75.2%. Further, the growth in the experiment with OVCAR-3 ovarian was 97.1%; in the experiment with HS 578T breast it was 94.1%; in the experiment with NCI/ADR-RES ovarian, 88.1%; with T-47D breast, 69.1%; in the experiment with BT-549 breast, 86.3%; with MDA-MB-435 melanoma it was 26.4%. Further, the growth in the experiment on SW-620 colon was 80.4%; with MCF7 breast it was 47.3%; in the experiment with HCT-116 colon, 45.9%; in the experiment on HCC-2998 colon it was 29.1%.

Turning to `N=C(N)c1ccc(-c2ccc(-c3cccs3)o2)cc1`, the growth with RPMI-8226 leukemia was -25.4% (active); with OVCAR-8 ovarian it was 60%; in the experiment on OVCAR-5 ovarian, 70.3%; with OVCAR-4 ovarian it was 41.6%; in the experiment with SK-OV-3 ovarian, 79.4%; in the experiment with IGROV1 ovarian, 67.5%. Further, the growth was 71.7% in the experiment on OVCAR-3 ovarian; 70.3% in the experiment on HS 578T breast; 71.5% with NCI/ADR-RES ovarian; 43.8% with T-47D breast; 85.2% with BT-549 breast; -49.3% (active) in the experiment with MDA-MB-435 melanoma. Besides, the growth in the experiment with SW-620 colon is -47.9% (active); in the experiment with MCF7 breast it was 3.09% (active); in the experiment on HCT-116 colon, 7.25% (active); with HCC-2998 colon, -66% (active).

For `Cc1[nH]nc2c1C(c1cnn(C)c1)C(C#N)=C(N)O2` (centres undefined), the growth with RPMI-8226 leukemia was 99.3%; with OVCAR-8 ovarian, 99.8%; with OVCAR-5 ovarian, 109%; in the experiment with OVCAR-4 ovarian, 101%; in the experiment on SK-OV-3 ovarian, 103%; in the experiment with IGROV1 ovarian it was 106%. Further, the growth with OVCAR-3 ovarian is 106%; in the experiment with HS 578T breast, 104%; in the experiment on NCI/ADR-RES ovarian it was 108%; in the experiment on T-47D breast it was 96.4%; in the experiment with BT-549 breast, 102%; in the experiment with MDA-MB-435 melanoma, 101%. In addition, the growth is 102% with SW-620 colon, 98% with MCF7 breast, 104% with HCT-116 colon and 110% in the experiment with HCC-2998 colon.

The values above are taken from PubChem BioAssay (NCI).
